Sampled rows, rich in hits. Any-hit rate of the full collection: about 2.4%.
D2 ag-1 – D2 dopamine receptor (human) agonism | AID 485358 | P14416 | HEK293 T-REx D2 cells, calcium flux agonist mode | activation, % at 2 µM | 340,000 tested, 0.53% active;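 active = activation over 3 SD above normal in the single-dose calcium agonist read, cut at about 30% in these data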; note: 0% is about no effect
Target sequence (P14416 whole entry, looked up): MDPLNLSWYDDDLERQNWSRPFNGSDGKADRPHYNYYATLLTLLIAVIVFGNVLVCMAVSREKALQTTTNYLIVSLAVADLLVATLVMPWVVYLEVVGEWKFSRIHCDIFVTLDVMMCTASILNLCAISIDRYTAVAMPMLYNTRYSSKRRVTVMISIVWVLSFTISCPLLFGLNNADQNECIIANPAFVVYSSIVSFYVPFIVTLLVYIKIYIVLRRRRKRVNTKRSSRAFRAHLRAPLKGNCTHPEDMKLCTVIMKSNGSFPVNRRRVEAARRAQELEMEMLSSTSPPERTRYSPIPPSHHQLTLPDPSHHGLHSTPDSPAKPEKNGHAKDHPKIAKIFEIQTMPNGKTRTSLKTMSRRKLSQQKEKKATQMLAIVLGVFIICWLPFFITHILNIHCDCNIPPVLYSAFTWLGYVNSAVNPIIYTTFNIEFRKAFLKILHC
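HEK293 Trex D2 cells, tetracycline-induced, o/n 30 C 5% CO2; no-wash Ca dye, RT 30–90 min; 10-cycle baseline, 23 nl cpd added, kinetic Ca read 180 s; agonist hits = positive Ca response.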
D2 PAM-1 – positive allosteric modulators of human D2 dopamine receptor; AID 624464; 360,000 tested, 0.23% active; potentiation, % (concentration not given with the values); DiscoveRx D2 beta-arrestin cells, luminescence, 90 min; 100% = 57 uM dopamine signal; in the data active = potentiation above about 50%
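PathHunter D2 cells, attached overnight at 37 deg C, received compound in DMSO plus dopamine at EC20 (50 nM final) for 90 min at 37 deg C. Beta-arrestin recruitment was read as luminescence after 1 h with detection reagent at ambient temperature.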
D2 antag – antagonizes the human D2 dopamine receptor; P14416; HEK293 TREx D2 cells, calcium flux, dopamine EC80; inhibition, % at 10 µM; 340,000 tested, 2% active; in the data active = inhibition above about 30%; inactive = below that, where a call was filed; note: 0% is about no effect
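Overnight-induced (tetracycline, 30 C) HEK293 T-REx cells carrying force-coupled D2 receive a no-wash calcium dye, then compound, then EC80 dopamine at 180 s; signals are read kinetically throughout.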
D2 PAM-2 – D2 dopamine receptor (human) potentiation | AID 485347 | HEK293 T-REx D2, calcium flux, EC20 dopamine potentiation | 340,000 tested, 0.34% active | P14416 | potentiation, % at 10 µM;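 active = potentiation over 3 SD above the plate norm, cut at about 30% in these data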; note: 0% is about no effect
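Tetracycline-induced HEK293 T-REx cells force-coupled to calcium signalling expressed D2; compounds were pin-added after a 10 s baseline, read kinetically 180 s, then an EC20 dopamine challenge followed with a further 180 s calcium read.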
D2 ag-2 – agonists of human D2 dopamine receptor (beta-arrestin); P14416; DiscoveRx PathHunter D2 beta-arrestin, luminescence, 90 min; 100% = 57 uM dopamine signal; activation, % (test concentration not listed); 360,000 tested, 0.084% active; AID 624465; in the data active = activation above about 40%
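Agonist mode: compounds alone added to overnight-plated D2 PathHunter cells for 90 min at 37 C, with 57 uM final dopamine (EC100) defining full response. Beta-arrestin recruitment detected by chemiluminescent reagent, read after 1 h at ambient temperature.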
The depositor's hits bear a star; ? = inconclusive; . = not tested or not shown.

SMILES | D2 ag-1 | D2 PAM-1 | D2 antag | D2 PAM-2 | D2 ag-2
O=C(N/N=C/c1ccc(Br)s1)c1c[nH]c2ccccc12 | 1 | -29 | 34* | -24 | -5
N#Cc1c(-c2ccccc2)nc(SCc2cccc(Cl)c2)[nH]c1=O | -1 | 1 | 30* | 0 | 2
CC(C)C(NC(=O)c1ccccc1)C(=O)NCc1ccccn1 (stereo not given) | 1 | 2 | 61* | -10 | 0
CC(NC(=O)c1ccc2c(c1)OCO2)C(c1cccs1)N1CCOCC1 (stereo not given) | 1 | -9 | 0 | 12 | 0
CCOc1cc(/C=C2\SC(=S)N(C(C(=O)O)c3ccccc3)C2=O)ccc1O (stereo not given) | 0 | -20 | -8 | 12 | -11
O=C(Nc1ccccc1N1CCOCC1)c1ccccc1NS(=O)(=O)c1ccc(F)c(F)c1 | 2 | -14 | -3 | 6 | 0
CCOC(=O)c1cc(C)nc(SC)c1C#N | 1 | 1 | 31* | 9 | 4
CCN1CCN(CC(O)COc2cccc(OC)c2)CC1 (stereo not given) | 0 | -12 | 2 | 5 | 0
O=C(NCCc1ccc(Cl)cc1)c1ccc2c(c1)N(Cc1ccc(Cl)cc1)C(=O)CS2 | 1 | . | . | . | .
CC1(C)C(c2cccs2)=[N+]([O-])C2(CCCCC/C2=N\O)N1O (stereo not given) | -1 | ? | 5 | 12 | 5
O=C(NC1CCCC1)c1ccc2nc[nH]c2c1 | 0 | -8 | 7 | 38* | -1
CCCCOc1ccc(CNC(=O)c2cnc3sc(N4CCOCC4)nn3c2=O)cc1 | 1 | . | . | 7 | .
CCC(C)NC(=O)C(=O)Nc1c2c(nn1-c1ccccc1)CS(=O)(=O)C2 (stereo not given) | . | . | . | 11 | .
COc1ccc(OC)c(Nc2sc(C(=O)c3ccccc3)c(N)c2S(=O)(=O)c2ccccc2)c1 | 2 | . | . | 16 | .
O=C(O)c1ccc(S(=O)(=O)N2CCN(c3ccccn3)CC2)cc1 | 0 | 9 | -7 | 0 | 2
CCOC(=O)N1CCC(N(CCOC)C(=O)Nc2ccc(Cl)cc2)CC1 | 0 | -14 | -1 | 0 | -9
COc1ccc(CN2CCC(C(=O)c3ccc(Cl)cc3)CC2)cc1 | -1 | -81 | 35* | -26 | -4
CCn1cc(C(=O)NCCc2ccc(Cl)cc2)c(=O)c2cc(S(=O)(=O)N(C)C)ccc21 | 0 | -4 | -9 | 7 | 1
Cc1ccc(C(=O)C2CCN(CC(=O)N3CCN(c4ccc(F)cc4)CC3)CC2)cc1 | 0 | -13 | 51* | -14 | 1
C=CCSc1nc(C)c(CCCC)c(=O)[nH]1 | 0 | 0 | -9 | 10 | -1
Cn1ccnc1SCC(=O)Nc1ccc(Cl)cn1 | -1 | -9 | 31* | -5 | -4
O=C(NCc1ccco1)c1ccc2c(c1)N(Cc1ccc(Cl)cc1)C(=O)c1ccccc1S2(=O)=O | 2 | . | . | 2 | .
CCOC(=O)C(=CNc1ccc(OC)cc1[N+](=O)[O-])C(=O)OCC | 2 | 8 | 31* | -4 | 9
CC(NC(=O)c1cccc(S(=O)(=O)N2CCN(Cc3ccccc3)CC2)c1)c1ccc(Cl)cc1 (stereo not given) | 1 | -8 | 36* | -4 | -1
COc1ccc(NC(=O)CSc2ccccn2)c([N+](=O)[O-])c1 | 0 | -5 | 31* | -3 | 7
SMILES | D2 ag-1 | D2 PAM-1 | D2 antag | D2 PAM-2 | D2 ag-2
Cc1cccc(NS(=O)(=O)c2ccc(-c3ccc(=O)[nH]n3)o2)c1 | . | -4 | . | . | 4
CCOC(=O)c1ccc(Cl)c(NC(=O)c2cccnc2)c1 | 0 | . | 24 | -6 | .
Cc1ccc(NC(=O)c2noc(C(C)C)c2[N+](=O)[O-])cc1 | -1 | -11 | 51* | -29 | 9
CC(C)(C)c1ccc(C(=O)Nc2ccc([N+](=O)[O-])cn2)cc1 | 0 | -27 | 36* | -27 | -2
CC(C)CCn1c(-c2nonc2N)nc2ccccc21 | 1 | -17 | 7 | 33* | 0
O=[N+]([O-])c1nn(-c2ccc3c(c2)OCCO3)n(O)c1=NCc1ccc(F)cc1 | -1 | 143* | -11 | 15 | ?

Screens: PubChem BioAssay, National Center for Advancing Translational Sciences (NCATS)
